High-throughput results as filed in PubChem.
Compounds with a hit are over-represented: about 1.2% of the library has one in this group of screens.
RGS8-Gao: RGS8-Galphao binding modulators, primary screen, biochemical, multiplexed bead flow cytometry. Guanine nucleotide-binding protein G(o) subunit alpha (Homo sapiens), P09471. response (percent of control binding), % at 10 µM. 220,000 tested, 0.34% active. actives lie on both sides; in the data active = response below about 60% or above about 140%; inactive = in between;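 also: Galphao activated as the GDP aluminium fluoride complex binding bead-coupled RGS8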
Target sequence (P09471 whole entry, looked up): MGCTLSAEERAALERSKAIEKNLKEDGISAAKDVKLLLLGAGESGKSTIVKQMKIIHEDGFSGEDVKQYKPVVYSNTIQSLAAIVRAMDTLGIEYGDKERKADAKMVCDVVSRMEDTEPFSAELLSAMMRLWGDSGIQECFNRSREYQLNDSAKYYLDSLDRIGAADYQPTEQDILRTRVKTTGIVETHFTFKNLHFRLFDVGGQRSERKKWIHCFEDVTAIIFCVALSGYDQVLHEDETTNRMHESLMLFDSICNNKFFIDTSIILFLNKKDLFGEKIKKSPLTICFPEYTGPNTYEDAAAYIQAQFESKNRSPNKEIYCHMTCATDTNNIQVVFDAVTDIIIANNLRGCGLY
RGS16-Gao: modulators of RGS16 binding to Galphao, primary screen, biochemical, human proteins, multiplexed bead flow cytometry; Regulator of G-protein signaling 16 (Homo sapiens) + Guanine nucleotide-binding protein …; bead-based flow cytometry RGS16-Galphao binding, fluorescence; actives lie on both sides; binding response (% of control), % at 10 µM; 220,000 tested, 0.38% active;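 also: Galphao activated by GDP with aluminum fluoride before binding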
Target sequence (O15492 whole entry, looked up): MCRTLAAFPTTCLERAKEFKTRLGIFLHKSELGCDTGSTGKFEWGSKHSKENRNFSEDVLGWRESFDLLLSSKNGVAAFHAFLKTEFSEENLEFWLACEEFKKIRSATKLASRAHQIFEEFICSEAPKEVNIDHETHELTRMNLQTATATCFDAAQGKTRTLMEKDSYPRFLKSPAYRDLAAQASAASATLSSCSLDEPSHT
Target sequence (P09471 whole entry, looked up): as the sequence (P09471 whole entry, looked up) above
Avidin bead fluor: green autofluorescence of compounds with avidin beads – biophysical, 488/530 nm, flow cytometry, artefact control, profiling panel; AID 1775, 2009; fluorescence (KMESF) at 10 µM; 220,000 tested, 0.38% active; compound fluorescence 488/530 nm; stronger effect = higher value; in the data active = fluorescence above about 47
GSH bead fluor: compound fluorescence on glutathione beads, profiling panel, artefact control, biophysical, 488/530 nm, flow cytometry; GSH beads flow cytometry, compound fluorescence 488/530 nm; stronger effect = higher value; fluorescence (KMESF) at 10 µM; 190,000 tested, 0.25% active; AID 1776, 2009; in the data active = fluorescence above about 89;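 also: glutathione beads carrying GST-tagged Bcl family fusion proteins plus one bare bead set; values are compound well signal with DMSO vehicle wells as background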
RGS7-Gao: RGS7-Galphao binding modulators, primary screen, biochemical, multiplexed bead flow cytometry | Guanine nucleotide-binding protein G(o) subunit alpha (Homo sapiens), P09471 | actives lie on both sides | binding response (% of control), % at 10 µM | 220,000 tested, 0.35% active | AID 1439, 2008; in the data active = binding response below about 49% or above about 150%; inconclusive = no clear call, values can overlap the other calls; inactive = in between;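 also: fluorescent Galphao held in activated GDP-AlF4 state binding bead-coupled RGS7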
RGS4-Gao reg: modulators of RGS4 binding to Galphao, primary screen, biochemical, multiplexed bead flow cytometry. binding response (% of control), % at 10 µM. 220,000 tested, 0.33% active. actives lie on both sides; in the data active = binding response below about 49% or above about 150%; inactive = in between;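 also: fluorescent Galphao activated with aluminum fluoride binding bead-coupled RGS4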
RGS-Gao: modulators of RGS–Galpha-o binding, primary screen, biochemical, multiplexed beads, flow cytometry, RGS4/7/8/16/19; AID 1504, 2009; multiplexed bead flow cytometry; 1,600 tested, 99% active; RGS4–Galpha-o binding response, % at 10 µM; shares compounds with RGS16-Gao;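 also: fluorescently labeled Galpha-o bound to GDP with aluminium fluoride binding biotinylated RGS beads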
Avidin counter: disruption of biotin probe capture by avidin, counter-screen for RGS protein interaction modulators, biochemical, flow cytometry, bead-based; AID 1783, 2009; shares compounds with RGS16-Gao; streptavidin beads, fluorescein-biotin binding; inhibition, % at 10 µM; 1,700 tested, under 10 active;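 active = inhibition above 50%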;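 also: median green fluorescence of gated singlet beads compared with DMSO control wells; 0% = DMSO wells and 100% = complete loss of bead fluorescence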
RGS8-Gao confirm: RGS8-Galphao binding modulators, confirmation, biochemical, multiplexed bead flow cytometry, single concentration. shares compounds with RGS16-Gao. bead-based flow cytometry RGS8-Galphao binding, fluorescence; actives lie on both sides. binding response (% of control), % at 10 µM. 1,700 tested, 3% active; in the data active = binding response below about 72% or above about 130%; inactive = in between;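 also: Galphao activated as GDP AlF4 complex before binding bead RGS8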
RGS7-Gao single: RGS7-Galphao binding modulators, confirmation, biochemical, multiplexed bead flow cytometry, single concentration | shares compounds with RGS16-Gao | bead-based flow cytometry RGS7-Galphao binding; actives lie on both sides | response (percent of control binding), % at 10 µM | 1,700 tested, 7.8% active | AID 1837, 2009; in the data active = response below about 75% or above about 130%; inactive = in between;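 also: fluorescent Galphao activated with GDP and aluminum fluoride binding bead-coupled RGS7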
RGS16-Gao single: modulators of RGS16-Galphao protein binding, confirmation, biochemical, single concentration, multiplexed bead flow cytometry. shares compounds with RGS16-Gao. bead-based flow cytometry; actives lie on both sides. response (% of control binding), % at 10 µM. 1,700 tested, 4% active; in the data active = response below about 74% or above about 130%; inactive = in between;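 also: Galphao activated as the GDP aluminium fluoride complex binding bead-coupled RGS16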
RGS4-Gao single: modulators of RGS4-Galphao protein binding, confirmation, biochemical, single concentration, multiplexed bead flow cytometry. binding response (% of control), % at 10 µM. 1,700 tested, 4% active. shares compounds with RGS16-Gao. actives lie on both sides. AID 1840, 2009; in the data active = binding response below about 74% or above about 130%; inactive = in between
RGS19-Gao single: regulators of RGS19-Galphao binding, confirmation, biochemical, single point, multiplexed bead flow cytometry; shares compounds with RGS16-Gao; bead-based flow cytometry RGS19-Galphao binding; actives lie on both sides; response (percent of control binding), % at 10 µM; 1,700 tested, 5% active; AID 1841, 2009; in the data active = response below about 50% or above about 160%; inactive = in between;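 also: 100% = no compound control and 0% = blank background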
* = called active by the depositor; ? = inconclusive; nt = no result given; + = active, no number; [ ] = another dose, or the depositor's remark. Unless noted, no rule for the calls is given here.

SMILES | RGS8-Gao | RGS16-Gao | Avidin bead fluor | GSH bead fluor | RGS7-Gao | RGS4-Gao reg | Avidin counter | RGS8-Gao confirm | RGS7-Gao single | RGS16-Gao single | RGS4-Gao single | RGS19-Gao single | others
O=C(COC(=O)c1ccc(OC(F)F)cc1)NCCCN1CCCC1=O | 100 | 101 | 6 | nt | ? | 101 | nt | nt | nt | nt | nt | nt
S=c1[nH]nc(-c2ccc3ccccc3n2)n1-c1ccc(Cl)cc1 | 114 | 177*[activator] | 4 | 12 | 119 | 110 | -2 | 91 | 101 | 92 | 95 | 99 | RGS-Gao=110*
CCCCn1nc(C(=O)Nc2cc(S(=O)(=O)N(C)C)ccc2C)c2ccccc2c1=O | 102 | 102 | 7 | nt | ? | 103 | nt | nt | nt | nt | nt | nt
CCN1/C(=C/C=C/c2oc3ccc4ccccc4c3[n+]2CC)Oc2ccc3ccccc3c21 | 126 | 369*[activator] | 59* | 205* | 616*[activator] | 539*[activator] | -1 | 127*[activator] | 526*[activator] | 264*[activator] | 431*[activator] | 458*[activator]
Cc1ccc2oc(C(=O)NCc3ccc4c(c3)OCO4)c(C)c2c1 | 101 | 100 | 7 | 10 | 100 | 101 | nt | nt | nt | nt | nt | nt
Cc1c(C(=O)OC(C)C)[nH]c2c1C(=O)CC(C)(C)C2 | 100 | 99 | 33 | 13 | 100 | 102 | nt | nt | nt | nt | nt | nt
CCOC(=O)N=Nc1c(O)n(C)c2ccccc12 | 97 | 93 | 121* | 17 | 186*[activator] | 137 | 1 | 100 | 66* | 92 | 72* | 102 | RGS-Gao=137*
CSc1ccccc1NC(=O)c1cc2ncc(Br)cn2n1 | 88 | 90 | 3 | 21 | 113 | 101 | nt | nt | nt | nt | nt | nt
O=C(CCNC(=O)c1ccco1)NCc1ccccc1 | nt | nt | nt | 43 | nt | nt | 0 | 103 | 106 | 106 | 106 | 98
Cc1ccc(-c2nn3c(C)nnc3c3ccccc23)cc1S(=O)(=O)NCCO | 105 | 111 | 73* | 24 | 172*[activator] | 115 | 1 | 98 | 96 | 98 | 102 | 88 | RGS-Gao=115*
Oc1ccc2oc3c(c2c1C=NCc1ccncc1)CCCC3 | 102 | 103 | 4 | nt | ? | 101 | nt | nt | nt | nt | nt | nt
Cc1ccc(-n2sc3ccccc3c2=O)cc1S(=O)(=O)N1CCCCC1 | 43* | -12 | 7 | 6 | 97 | 75 | nt | nt | nt | nt | nt | nt | RGS-Gao=75*
O=C(CCC(=O)Nc1ccc(Cl)cc1Cl)NNC(=O)[C@@H]1CCCC[C@@H]1C(=O)O | 128 | 185*[activator] | 5 | 11 | 107 | 108 | 1 | 101 | 105 | 103 | 103 | 101 | RGS-Gao=108*
CCN1CCCC1CNC(=O)C(=O)Nc1ccccc1OC (configuration not stated) | 104 | 108 | 62* | 13 | 153*[activator] | 101 | nt | nt | nt | nt | nt | nt | RGS-Gao=101*
O=c1cc(CN2CCC3(CC2)OCCO3)c2c(ccc3ccccc32)o1 | 102 | 98 | 10 | 8 | 103 | 99 | nt | nt | nt | nt | nt | nt
O=C(CCCNS(=O)(=O)c1ccc(Cl)c(Cl)c1)NCCc1ccccn1 | 143*[activator] | 145 | 12 | 13 | 157*[activator] | 145 | 0 | 98 | 101 | 100 | 97 | 98 | RGS-Gao=145*
O=C(CCSCc1ccc(Cl)cc1)NCCc1ccccc1 | 97 | 93 | 12 | 11 | 97 | 103 | nt | nt | nt | nt | nt | nt
CCCN(CCC)c1nc(C#N)nc(N(CCC)CCC)n1 | 48* | 29 | 1 | 11 | 54 | 96 | 1 | 98 | 101 | 102 | 96 | 93 | RGS-Gao=96*
Cc1ccc(S(=O)(=O)N2CCOCC2)cc1NC(=O)CNC1CCCC1 | 102 | 101 | 3 | nt | ? | 104 | nt | nt | nt | nt | nt | nt
COc1ccc(C2NCCc3c2[nH]c2ccccc32)cc1CSc1nc2ccccc2s1 (configuration not stated) | 107 | 105 | 3 | 10 | 100 | 101 | nt | nt | nt | nt | nt | nt
Cc1cccc(CSc2ncccc2C(=O)O)c1 | 135 | 285*[activator] | 23 | 21 | 105 | 122 | 2 | 96 | 93 | 91 | 93 | 70 | RGS-Gao=122*
Cc1cc(NC(=O)c2ccccc2-c2ccccc2)ccc1Br | 124 | 226*[activator] | 15 | 4 | 110 | 108 | 0 | 102 | 102 | 99 | 101 | 91 | RGS-Gao=108*
CCC(C)NC(=O)C1c2ccccc2C(=O)N1Cc1ccc(OC)cc1OC (configuration not stated) | 147*[activator] | 424 | 6 | 38 | 127 | 138 | 1 | 102 | 99 | 90 | 97 | 62 | RGS-Gao=138*
S=C(NCc1ccccc1)N1CCCCC1 | 93 | 89 | 10 | 19 | 89 | 90 | nt | nt | nt | nt | nt | nt
COc1ccc(NC(=O)CCN2CCN(S(=O)(=O)c3ccc(OC)cc3)CC2)cc1 | 100 | 107 | 10 | 11 | 97 | 101 | nt | nt | nt | nt | nt | nt
O=C(C(Cc1ccccc1)n1cccc1)N1CCN(Cc2ccccc2)CC1 (configuration not stated) | 144*[activator] | 209 | 3 | 22 | 116 | 113 | 2 | 99 | 95 | 103 | 97 | 86 | RGS-Gao=113*
